Reference: PubChem BioAssay (NCATS)
Results filed as inconclusive are left out. Active and inactive are the calls of the source. Calls come from the whole dose curve; as a rule, active = well fitted inhibition curve with a large enough effect; inconclusive = small, poorly fitted or top-dose-only effect; inactive = flat fitted curve, though single readings scatter.

Key:
HEK293 = experiment: Cytotoxic Profiling of Annotated Libraries Using Quantitative High-Throughput Screening (AID 1296008); conditions: Five cell lines viability, CellTiter-Glo ATP luminescence, 48-72 h; max response: active compounds read low; for max response: % is set by controls: 0 for no effect and ±100 for the full control effect
Method in brief: (§1)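 Cytotoxicity was measured as CellTiter-Glo ATP luminescence, read after 10 min at room temperature. Compound treatment of the cells lasted 48 or 72 hr at 37 degrees Celsius in a qHTS format.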

HaCat = experiment: as above; conditions: Five cell lines viability, CellTiter-Glo ATP luminescence, 48-72 h; max response: active compounds read low
Method in brief: as §1

CRL-7250 = normal cell line; experiment: as above; conditions: Five cell lines viability, CellTiter-Glo ATP luminescence, 48-72 h; max response: active compounds read low
Method in brief: as §1

KB-3-1 = experiment: as above; conditions: Five cell lines viability, CellTiter-Glo ATP luminescence, 48-72 h; max response: active compounds read low
Method in brief: as §1

SC27B = experiment: qHTS profiling for inhibitors of Plasmodium falciparum proliferation (AID 504749); conditions: P. falciparum in erythrocytes, SYBR Green DNA, 72 h; series mostly up to 28.7 µM
Method in brief: (§2)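 SYBR Green fluorescence of parasite DNA, read after lysis and overnight dark incubation, measured growth over 72 h in erythrocyte culture at 0.3% parasitemia and 2.5% hematocrit. Data normalised to DMSO and 0.29 uM artemisinin, with plate-drift correction.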

TAB109 = experiment: as above; conditions: P. falciparum in erythrocytes, SYBR Green DNA, 72 h; series mostly up to 28.7 µM
Method in brief: as §2

TAB113 = experiment: as above; conditions: P. falciparum in erythrocytes, SYBR Green DNA, 72 h; series mostly up to 28.7 µM
Method in brief: as §2

TAB165 = experiment: as above; conditions: P. falciparum in erythrocytes, SYBR Green DNA, 72 h; series mostly up to 28.7 µM
Method in brief: as §2

W2 = experiment: as above; conditions: P. falciparum in erythrocytes, SYBR Green DNA, 72 h; series mostly up to 28.7 µM
Method in brief: as §2

PC49 = experiment: as above; conditions: P. falciparum in erythrocytes, SYBR Green DNA, 72 h; series mostly up to 28.7 µM
Method in brief: as §2
Note: nearly all actives have a fitted effect of over 60% in size.
Potency is the fitted concentration of half-maximal effect.

`Cc1cc(C(C)(C)C)c(O)c(C(C)(C)C)c1` was tested, and the max response (HEK293) was -3.94% (inactive).

`N#CSCC(=O)O` was tested, and the max response (HEK293) was 0.303% (inactive) and the outcome (HaCat) was “inactive”.

For `Cc1nc(N)nc(N)c1-c1ccc(Cl)c(Cl)c1`, the Potency (HEK293) was 1.06 µM (active).

With `Cc1nn(-c2ccccc2)c(C)c1/C=N/N1CCN(Cc2ccccc2)CC1` the max response (CRL-7250) was 4.78% (inactive), the max response (HaCat) was -14.9% (inactive) and the max response (KB-3-1) was 8.96% (inactive).

With `CC(C)OC(=O)c1cc2c(OCC(O)CNC(C)(C)C)cccc2[nH]1` (stereo not given) the max response (CRL-7250) was -22.1% (inactive), the max response (HaCat) was -9.3% (inactive) and the max response (KB-3-1) was -5.12% (inactive).

For `CC(=O)O[C@@H]1C(=O)O[C@@H]2[C@H]1OC(=O)[C@@H]2OC(C)=O`, the max response (HEK293) was -3.32% (inactive).

In the case of `CC[C@@H]([C@H](C)O)n1ncn(-c2ccc(N3CCN(c4ccc(OC[C@@H]5CO[C@@](Cn6cncn6)(c6ccc(F)cc6F)C5)cc4)CC3)cc2)c1=O`, the Potency (HEK293) is reported as 7.5 µM (active) and the max response (HaCat) is reported as -3.01% (inactive).

`O=C(NO)c1ccccc1` was tested, and the max response (CRL-7250) was -19.7% (inactive), the max response (HaCat) was 4.14% (inactive) and the max response (KB-3-1) was -12.1% (inactive).

`Oc1cccc2[nH]ccc12` was tested, and the max response (HEK293) was 2.46% (inactive) and the max response (HaCat) was -5.11% (inactive).

With `CCCCCCCCCCCCCCCC[n+]1ccccc1` the Potency (SC27B) was 10 µM (active), the Potency (TAB109) was 8.91 µM (active) and the Potency (TAB113) was 5.01 µM (active). The Potency (TAB165) was 4.47 µM (active), the Potency (W2) was 1.51 µM (active) and the Potency (CRL-7250) was 1.5 µM (active). For the same compound, the Potency (HaCat) was 5.96 µM (active).

In the case of `O=C1NCCN1CCN1CCC(c2cn(-c3ccc(F)cc3)c3ccc(Cl)cc23)CC1`, the Potency (HEK293) is reported as 6.68 µM (active).

In the case of `CCOC(=O)[C@H](CCc1ccccc1)N[C@@H](C)C(=O)N(CC(=O)O)C1Cc2ccccc2C1`, the max response (CRL-7250) is reported as 0.8% (inactive) and the max response (KB-3-1) is reported as -12.3% (inactive).

With `OCCOCCN1CCN(C(c2ccccc2)c2ccc(Cl)cc2)CC1` (stereo not given) the max response (HEK293) was -4.98% (inactive), the max response (HaCat) was -23.3% (inactive) and the max response (KB-3-1) was 15.7% (inactive).

`CC[N+](CC)(CC)CCOC(=O)C(C1CCCC1)C1CCCC1` was tested, and the outcome (CRL-7250) was “inactive”, the max response (HaCat) was -3.44% (inactive) and the max response (KB-3-1) was 9.62% (inactive).

With `Brc1ccccc1-c1ccccc1` the max response (HEK293) was -9.62% (inactive), the max response (HaCat) was -6.21% (inactive) and the max response (KB-3-1) was -3.53% (inactive).

With `COc1ccc2nc(SCc3ncc(C)c(OC)c3C)[nH]c2c1` the max response (HEK293) was -3.1% (inactive) and the outcome (HaCat) was “inactive”.

With `CCOC(=O)c1cc(=O)c2c(OCC(COc3cccc4oc(C(=O)OCC)cc(=O)c34)OC(=O)[C@@H](N)CCCCN)cccc2o1` the max response (HEK293) was 4.3% (inactive) and the outcome (HaCat) was “inactive”.

`c1ccc(C(O[C@H]2CCCN(CCc3ccc4c(c3)OCO4)C2)c2ccccc2)cc1` was tested, and the max response (CRL-7250) was -1.12% (inactive), the max response (HaCat) was 0.583% (inactive) and the max response (KB-3-1) was -8.06% (inactive).

In the case of `CCN1CCN(c2cc(-c3ccc(F)cc3)c3c(n2)CCCCCC3)CC1`, the max response (CRL-7250) is reported as 3.32% (inactive), the max response (HaCat) is reported as 0.965% (inactive) and the max response (KB-3-1) is reported as -12.5% (inactive).

In the case of `CC(C)(C)c1ccc(O)c(O)c1`, the Potency (HEK293) is reported as 12.2 µM (active).

`CN1CC[C@H](c2c(O)cc(O)c3c(=O)cc(-c4ccccc4Cl)oc23)[C@H](O)C1` was tested, and the Potency (CRL-7250) was 0.266 µM (active), the Potency (HaCat) was 0.75 µM (active) and the Potency (KB-3-1) was 1.03 µM (active).

In the case of `CC(=O)[C@@]1(O)CC[C@H]2[C@@H]3C[C@H](C)C4=CC(=O)CC[C@]4(C)[C@H]3CC[C@@]21C`, the max response (CRL-7250) is reported as -14.2% (inactive), the max response (HaCat) is reported as -16.6% (inactive) and the max response (KB-3-1) is reported as -7.02% (inactive).

`Cc1ncc([N+](=O)[O-])n1C` was tested, and the outcome (HEK293) was “inactive”.

`CCOC(=O)Cn1cccc1-c1nc(-c2ccc(OC)cc2)c(-c2ccc(OC)cc2)s1` was tested, and the Potency (HEK293) was 8.2 µM (active), the max response (HaCat) was -29.1% (inactive) and the max response (KB-3-1) was 5.97% (inactive).

`COC(=O)[C@H]1[C@H]2C[C@@H]3c4[nH]c5cc(OC)ccc5c4CCN3C[C@H]2C[C@@H](OC(=O)/C=C/c2ccc(O)c(OC)c2)[C@@H]1OC` was tested, and the Potency (HEK293) was 9.44 µM (active).

For `CC(C(O)c1ccccc1)N(C)CCOC(c1ccccc1)c1ccccc1` (stereo not given), the Potency (HEK293) was 13 µM (active) and the max response (HaCat) was 2.35% (inactive).

For `CC(=O)OC/C=C(C)/C=C/C=C(C)/C=C/C1=C(C)CCCC1(C)C`, the max response (CRL-7250) was 0.956% (inactive), the outcome (HaCat) was “inactive” and the max response (KB-3-1) was -3.66% (inactive).

With `COc1cc2c(cc1OC)CN(C(=O)[C@H](C)N[C@@H](CCc1ccccc1)C(=O)O)[C@H](C(=O)O)C2` the outcome (HEK293) was “inactive” and the max response (HaCat) was 0.663% (inactive).

`CC(C)=CCC/C(C)=C/CC/C(C)=C/C(=O)OCC(=O)[C@@]1(O)CC[C@H]2[C@@H]3CCC4=CC(=O)C=C[C@]4(C)[C@H]3[C@@H](O)C[C@@]21C` was tested, and the Potency (HEK293) was 10.6 µM (active).

With `O=C1Nc2cc(Cl)ccc2Oc2ccccc21` the outcome (HEK293) was “inactive” and the outcome (HaCat) was “inactive”.

For `CO/N=C(/C(=O)N[C@@H]1C(=O)N2C(C(=O)O)=C(Cn3nnc(C)n3)CS[C@H]12)c1csc(N)n1`, the max response (CRL-7250) was 4.76% (inactive), the max response (HaCat) was -1.44% (inactive) and the outcome (KB-3-1) was “inactive”.

In the case of `CCOC(=O)C1=C(C)NC(C)=C(C(=O)OCC)C1c1ccccc1/C=C/C(=O)OC(C)(C)C`, the Potency (HEK293) is reported as 7.5 µM (active).

In the case of `NC(=O)C1(N2CCCCC2)CCN(CCCN2c3ccccc3CCc3ccc(Cl)cc32)CC1`, the Potency (HEK293) is reported as 10.6 µM (active).

For `C[C@H]1C[C@H]2[C@@H]3CCC4=CC(=O)C=C[C@]4(C)[C@H]3C(=O)C[C@]2(C)[C@@]1(O)C(=O)CO`, the max response (HaCat) was -5.83% (inactive).

In the case of `COc1ccc(-n2nc(CCC(=O)N(C)O)cc2-c2ccc(Cl)cc2)cc1`, the outcome (HaCat) is reported as “inactive”.

With `N#C/C(=C1/SC[C@@H](c2ccc(Cl)cc2Cl)S1)n1ccnc1` the max response (HaCat) was -0.746% (inactive).

For `O=[N+]([O-])c1ccc(O)c2ncccc12`, the Potency (PC49) was “inactive”, the Potency (TAB165) was 14.1 µM (active) and the Potency (W2) was 10.7 µM (active). The Potency (HEK293) was 8.41 µM (active).

`CCCCC/C=C\C/C=C\CCCCCCCC(=O)NC(C)c1ccccc1` (stereo not given) was tested, and the max response (HaCat) was -11.3% (inactive) and the max response (KB-3-1) was -8.18% (inactive).

With `CCOC(=O)N1CCC(n2c(=O)[nH]c3cc(Cl)ccc32)CC1` the max response (HaCat) was -12.1% (inactive).

`CC(CC1c2ccccc2CCc2ccccc21)CN(C)C` (stereo not given) was tested, and the max response (HaCat) was 1.42% (inactive).

`O=S(=O)(O)c1ccc2nc(-c3ccccc3)[nH]c2c1` was tested, and the Potency (PC49) was “inactive”, the Potency (SC27B) was “inactive” and the Potency (TAB109) was “inactive”. The Potency (TAB113) was “inactive”, the Potency (TAB165) was “inactive” and the Potency (W2) was “inactive”. The max response (HaCat) was -12.3% (inactive).

`COC(=O)c1cc(Cl)ccc1NS(=O)(=O)C(F)(F)F` was tested, and the max response (HaCat) was -18% (inactive).

For `CC(C)C[C@H](NC(=O)CNC(=O)[C@H](Cc1ccc(O)cc1)NC(=O)[C@H](CO)NC(=O)[C@H](Cc1c[nH]c2ccccc12)NC(=O)[C@H](Cc1cnc[nH]1)NC(=O)[C@@H]1CCC(=O)N1)C(=O)N[C@@H](CCCN=C(N)N)C(=O)N1CCC[C@H]1C(=O)NCC(N)=O` (stereo in doubt), the max response (KB-3-1) was -12.3% (inactive).

`CC(=O)Nc1ccn(C2COC(COC(=O)c3ccccc3)O2)c(=O)n1` (stereo not given) was tested, and the Potency (HEK293) was 18.8 µM (active) and the outcome (KB-3-1) was “inactive”.

`O=C1OC2(c3ccccc31)c1cc(I)c(O)c(I)c1Oc1c2cc(I)c(O)c1I` was tested, and the outcome (HaCat) was “inactive”.

For `Nc1ncnc2nc[nH]c12`, the Potency (PC49) was “inactive”, the Potency (SC27B) was “inactive” and the Potency (TAB109) was “inactive”. For the same compound, the Potency (TAB113) was “inactive”, the Potency (TAB165) was “inactive” and the Potency (W2) was “inactive”.

With `COC(=O)C1=C(C)NC(COC(N)=O)=C(C(=O)OC(C)C)C1c1cccc(Cl)c1Cl` (stereo not given) the max response (KB-3-1) was 2.72% (inactive).

For `NC(N)=NCCCCN=C(N)N`, the max response (KB-3-1) was -9.65% (inactive).
